From PubChem BioAssay (NCI)
About 83,000 compounds went through this panel and 20% of them were active in at least one assay; those are over-represented in the sample as a whole.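 A percent growth of 40 corresponds to 60% growth inhibition; 0 means no net growth; -100 means all cells died. Active threshold: below 10.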 Values without a mark were called inactive. Calls of active or inactive are those of the source.

Tested on: RPMI-8226 leukemia
Experiment: NCI-60 one-dose screen, 48 h (100 = growth as untreated, 0 = no growth, -100 = all killed)
Conditions: 10 µM
Protocol: Growth inhibition of the RPMI-8226 human tumor cell line is measured as a screen for anti-cancer activity. Cells are grown in 96 well plates and exposed to the test compound for 48 hours. Compounds are tested at a single concentration, which is 10^-5 M for most compounds. The reported endpoint is percent growth (GI% or GIPRCNT), where numbers from 0 - 100% represent growth inhibition, and numbers from -100% - 0 represent cell death. For example, a value of 40 represents 60% growth inhibition. A value of 0 means no net growth occurred over the course of the experiment. A value of -40 indicates 40% of cells at the beginning of the experiment died by the end of the experiment. A value of -100 means all cells are dead at the end of the experiment.
NCI-60 Human Tumor Cell Lines Screen was performed using the standard one-dose NCI protocol, which is described in more detail at https://dtp.cancer.gov/discovery_development/nci-60/default.htm.
Compounds with GIPRCNT values below 10 were considered active. Activity score was based on GIPRCNT using the following formula: […]
Score is 0 for GIPRCNT values of 100 or above, 50 for GIPRCNT values of 0, and 100 for GIPRCNT values of -100.

| Structure (SMILES) | growth |
| --- | --- |
| O=C1Nc2ccc(Cl)cc2/C1=C/c1cccc(OCc2ccccc2)c1 | -28.1% (active) |
| O=C(c1ccc(Cl)cc1)C1[C@H](c2ccccc2Br)[C@@H](c2ccccc2)NC12C(=O)Nc1ccccc12 (stereo not given in full) | 12.3% |
| COc1ccc(N(C)c2cc(C#N)nc3ccccc23)cc1N | 19.9% |
| Cc1ccn2c(C(=O)c3ccc(Br)cc3)cc(-c3cc(-c4ccc(N(C)C)cc4)c(C#N)c(N)n3)c2c1 | 83.7% |
| C#Cc1ccc(S(=O)(=O)Nc2cccc(-c3csc(NC(C)=O)n3)c2)cc1 | 42.1% |
| COC[C@@H](CC(C)C)N=C1N/C(=C\c2ccc3ncsc3c2)C(=O)N1C | 3.65% (active) |
| CC(=O)c1ccc(NC(=O)NCn2c(=O)[nH]c3ccccc3c2=O)cc1 | 87.8% |
| O/N=C(\CSc1nnc(-c2c[nH]c3ccccc23)n1-c1ccccc1)c1ccc(Cl)cc1 | -13.4% (active) |
| Cc1ccc(-c2cc(-c3cc4ccccc4nc3Cl)[nH]c(=O)n2)cc1 | -30.1% (active) |
| COc1ccc(-c2cc(C(=O)N=Nc3c(O)[nH]c4ccc(Br)cc34)c3ccccc3n2)cc1 | 38.7% |
| Cc1ccc(-c2ccc(SCC(=O)Nc3ccc(Cl)c(C(F)(F)F)c3)nn2)cc1 | 19.7% |
| C/C(=C\CC/C=C(\C)CC/C=C(\C)CC[C@@H](O)C(C)(C)O)CC/C=C(\C)CC[C@@H](O)C(C)(C)O | -11.4% (active) |
| CCOc1ccc(Nc2nc3ccccc3nc2Nc2ccc(OCC)cc2)cc1 | 18.5% |
| O=C1Nc2cc(Cl)ccc2/C1=C/c1ccc(OCc2ccc(Br)cc2F)cc1 | 0.87% (active) |
| CN1CCN(c2ccc(Nc3nc(NCCCNC(=O)c4ccc(F)cc4)c4sccc4n3)cc2)CC1 | -22.5% (active) |
| Nc1nc(Nc2ccccc2)nn1Cc1c(Cl)cccc1Cl | 27.1% |
| Cc1noc2c(Cc3ccccc3)nn(CC(=O)N/N=C/c3ccc(Br)cc3)c(=O)c12 | 78.6% |
| COc1ccc(C(C)=C(c2ccc(OCCCN(C)C)cc2)c2ccc(OCCCN(C)C)cc2)cc1 | -66% (active) |
| CC(=O)NCC1=C(C)C=C2C(=O)[C@](C)(O)C3(CC3)C(C)=C21 | 82.7% |
| Cc1cc(C)cc(Oc2cccc(-c3c(C)nnn3C3CCN(CCN(C)C)CC3)n2)c1 | -12.1% (active) |

| Structure (SMILES) | growth |
| --- | --- |
| Nc1nnc(-c2c[nH]c3ccc(F)cc23)c(-c2c[nH]c3ncccc23)n1 | 60.3% |
| COc1ccc(/C=C/C(=O)c2ccc(S(=O)(=O)NCCNc3nc(Nc4ccc(F)cc4)nc(N(C)C)n3)cc2)cc1 | 10.5% |
| COc1ccc(/C(CSc2nnc(-c3c[nH]c4ccccc34)n2-c2ccccc2)=N/O)cc1 | 9.81% (active) |
| CN1CCN(c2ccc(Nc3nc(NCCCNC(=O)c4ccccc4)c4sccc4n3)cc2)CC1 | 14.8% |
| CN1C(=O)N(C)C2SC(N/N=C/c3ccc(F)cc3)=NC21 (stereo not given) | 77% |
| O=C(CSc1ccc(-c2ccc(Cl)cc2)nn1)Nc1ccc(Cl)c(C(F)(F)F)c1 | 66.8% |
| N#Cc1ccc(-c2nn(-c3ccc(C(=O)O)cc3)cc2CNc2cc(Cl)cc(C(F)(F)F)c2)cc1 | 1.01% (active) |
| COc1ccc([C@H]2C(C(=O)c3ccc(Cl)cc3)C3(N[C@@H]2c2ccccc2)C(=O)Nc2ccc(Br)cc23)cc1 (stereo not given in full) | -10.6% (active) |
| O=C(N=Nc1c(O)[nH]c2ccc(Br)cc12)c1ccc2nc(-c3ccccc3)[nH]c2c1 | -4.88% (active) |
| Cc1cccc(NC(=O)CSc2nc3ccc(F)cc3c(=O)n2-c2ccc(Cl)cc2)c1C | 88.1% |
| CN1CCN(Cc2ccc(C(=O)Nc3cccc(Nc4ccc5cc(O)ccc5n4)c3)cc2C(F)(F)F)CC1 | -51.3% (active) |
| C=C1CC[C@H](C(=C)C)[C@H]2C=C(C)C(=O)C3=C(C(=O)[C@@](C)(O)C3)[C@H]12 | -22.5% (active) |
| O=C(Nc1ccc(OCC(=O)c2ccccc2)cc1)Nc1ccc(Cl)c(C(F)(F)F)c1 | 7.07% (active) |
| O=C(CS(=O)(=O)c1oc(-c2ccc(Cl)cc2)nc1S(=O)(=O)c1ccc(Cl)cc1)N1CCOCC1 | -9.59% (active) |
| O=[N+]([O-])c1ccc(-c2nc(-c3ccccc3)c(-c3ccccc3)n2-c2ccc(S(=O)(=O)Nc3ncccn3)cc2)cc1 | 33% |
| CCOC(=O)c1c(CSc2ccccc2)n(C)c2cc(CN(C)C)c(O)c(CN(C)C)c12 | 28.5% |
| O=C(CSc1nnc(-c2ccc3nc(-c4ccccc4)[nH]c3c2)o1)Nc1ccc(Br)cc1 | 41% |
| Cc1ccc(C(C)C)cc1NC(=O)c1ccccc1N(C)C | 72.6% |
| Cc1ccc(/C(CSc2nnc(-c3c[nH]c4ccccc34)n2-c2ccccc2)=N/O)cc1 | -19.1% (active) |
| O=c1cc(-c2ccccc2)oc2cc(OCCCCNCc3ccccc3)cc(O)c12 | -22.6% (active) |
